According to PubChem BioAssay (NCI):
Compounds without any hit were thinned out: in the full panel of roughly 83,000, 20% have a hit.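 A percent growth of 40 corresponds to 60% growth inhibition; 0 means no net growth; -100 means all cells died. Active threshold: below 10.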 The source made the active and inactive calls.

How the values were obtained:
Assay in all cases: NCI-60 one-dose screen, 48 h (100 = growth as untreated, 0 = no growth, -100 = all killed)
Conditions in all cases: 10 µM unless noted
HCT-15 colon = system: HCT-15 colon
HT29 colon = system: HT29 colon
SNB-19 CNS = system: SNB-19 CNS
U251 CNS = system: U251 CNS
PC-3 prostate = system: PC-3 prostate
SK-MEL-5 melanoma = system: SK-MEL-5 melanoma
UACC-62 melanoma = system: UACC-62 melanoma
SK-MEL-28 melanoma = system: SK-MEL-28 melanoma
SK-MEL-2 melanoma = system: SK-MEL-2 melanoma
EKVX NSCLC = system: EKVX NSCLC
SN12C renal = system: SN12C renal
UO-31 renal = system: UO-31 renal
TK-10 renal = system: TK-10 renal
ACHN renal = system: ACHN renal
CAKI-1 renal = system: CAKI-1 renal
CCRF-CEM leukemia = system: CCRF-CEM leukemia
MOLT-4 leukemia = system: MOLT-4 leukemia
SNB-75 CNS = system: SNB-75 CNS
LOX IMVI melanoma = system: LOX IMVI melanoma
A498 renal = system: A498 renal

Measured: growth

O=S(=O)(Nc1ccc(I)cc1Cl)c1ccc(-c2cnc(C3CC3)o2)cc1
inactive: HCT-15 colon 30.7% | HT29 colon 15.9% | SNB-19 CNS 45.9% | U251 CNS 35.2% | PC-3 prostate 34% | SK-MEL-5 melanoma 40.2% | UACC-62 melanoma 39% | SK-MEL-28 melanoma 53.8% | SK-MEL-2 melanoma 71.6% | EKVX NSCLC 54.2% | SN12C renal 42.5% | UO-31 renal 50.9% | TK-10 renal 89.3% | ACHN renal 49.2% | CAKI-1 renal 39.1% | CCRF-CEM leukemia 25.2% | MOLT-4 leukemia 45%

COc1cc2nc(Cl)nc(Nc3cccc(C4=Nc5c(N)nc(N)nc5NC(c5ccccc5)C4)c3)c2cc1OC (stereo not drawn)
inactive: HCT-15 colon 48.6% | HT29 colon 90.3% | SNB-75 CNS 75% | U251 CNS 60.4% | PC-3 prostate 75.1% | SK-MEL-5 melanoma 73.6% | UACC-62 melanoma 91.3% | LOX IMVI melanoma 68% | SK-MEL-28 melanoma 105% | SK-MEL-2 melanoma 88.8% | SN12C renal 93.4% | UO-31 renal 94.4% | TK-10 renal 110% | ACHN renal 91.8% | CAKI-1 renal 96.1% | A498 renal 88.9% | CCRF-CEM leukemia 34.8% | MOLT-4 leukemia 54.5%

CCc1cccc2c3c(sc12)C(c1ccc(OC)cc1)C(C#N)=C(/N=C/c1ccc(Cl)cc1)O3 (stereo not drawn)
active: HT29 colon -25.7% | SNB-75 CNS 3.81% | SK-MEL-5 melanoma 4.03% | SK-MEL-2 melanoma -27.5% | A498 renal -7.61%
inactive: HCT-15 colon 20.2% | PC-3 prostate 21.1% | UACC-62 melanoma 27.8% | LOX IMVI melanoma 38% | SK-MEL-28 melanoma 59.8% | EKVX NSCLC 47.6% | SN12C renal 41.8% | UO-31 renal 37.8% | TK-10 renal 80.7% | ACHN renal 43% | CAKI-1 renal 42.1% | CCRF-CEM leukemia 16.3% | MOLT-4 leukemia 22.5%

Cc1ccc(-c2nnc(SCc3ccc(O)c4ncccc34)o2)cc1
inactive: HCT-15 colon 10.8% | HT29 colon 79% | PC-3 prostate 12.2% | SK-MEL-28 melanoma 22.8% | SK-MEL-2 melanoma 34.8% | EKVX NSCLC 22.1% | SN12C renal 34.5% | TK-10 renal 24.3% | ACHN renal 10.3% | CAKI-1 renal 24.8% | A498 renal 36.5% | CCRF-CEM leukemia 12.3% | MOLT-4 leukemia 10.8%
active: SNB-75 CNS 0.0889% | U251 CNS 7.11% | SK-MEL-5 melanoma 2.42% | UACC-62 melanoma 2.61% | LOX IMVI melanoma 4.71% | UO-31 renal -12.8%

CCOC(=O)c1c(Nc2ccccc2)nn2c(-c3ccccc3)ccnc12
active: CCRF-CEM leukemia 9.59%
inactive: HCT-15 colon 63.3% | HT29 colon 84.4% | SNB-75 CNS 67.1% | U251 CNS 90.8% | PC-3 prostate 92.8% | SK-MEL-5 melanoma 78.5% | UACC-62 melanoma 87.7% | LOX IMVI melanoma 83% | SK-MEL-28 melanoma 101% | EKVX NSCLC 95.4% | SN12C renal 90.5% | UO-31 renal 85.5% | TK-10 renal 111% | ACHN renal 90.7% | CAKI-1 renal 88.7% | MOLT-4 leukemia 87.1%

O=S(=O)(Nc1ccc2c(c1)OCO2)c1ccc(-c2cnc(C3CC3)o2)cc1
inactive: HCT-15 colon 20.3% | HT29 colon 14% | SNB-19 CNS 38.1% | U251 CNS 27.4% | PC-3 prostate 37.9% | SK-MEL-5 melanoma 30% | UACC-62 melanoma 33.2% | SK-MEL-28 melanoma 51.2% | SK-MEL-2 melanoma 53.5% | EKVX NSCLC 43.2% | SN12C renal 36.8% | UO-31 renal 45.5% | TK-10 renal 73.8% | ACHN renal 43.6% | CAKI-1 renal 40.8% | CCRF-CEM leukemia 27% | MOLT-4 leukemia 31.5%

CC(O)c1cc2ccccc2c(=O)o1 (stereo not drawn)
active: CCRF-CEM leukemia 1.19%
inactive: HCT-15 colon 103% | HT29 colon 105% | SNB-75 CNS 110% | U251 CNS 103% | PC-3 prostate 95.2% | SK-MEL-5 melanoma 97% | UACC-62 melanoma 97.9% | LOX IMVI melanoma 97.3% | SK-MEL-28 melanoma 101% | EKVX NSCLC 102% | SN12C renal 101% | UO-31 renal 89.9% | TK-10 renal 105% | ACHN renal 102% | CAKI-1 renal 91.5% | MOLT-4 leukemia 107%

O=C1CCCc2nc(Nc3ccc(S(=O)(=O)Nc4ccc([N+](=O)[O-])cc4)cc3)ncc21
inactive: HCT-15 colon 103% | HT29 colon 118% | SNB-75 CNS 92.6% | U251 CNS 103% | PC-3 prostate 105% | SK-MEL-5 melanoma 104% | UACC-62 melanoma 90.3% | LOX IMVI melanoma 97.1% | SK-MEL-28 melanoma 106% | SK-MEL-2 melanoma 111% | EKVX NSCLC 100% | SN12C renal 96.2% | UO-31 renal 87.1% | TK-10 renal 105% | ACHN renal 104% | CAKI-1 renal 89.9% | A498 renal 94.7% | CCRF-CEM leukemia 99.8% | MOLT-4 leukemia 101%

Cc1nn(-c2ccccc2)c2ncnc(N/N=C/c3ccccc3O)c12
inactive: HCT-15 colon 21.3% | HT29 colon 24.6% | U251 CNS 11.2% | PC-3 prostate 25.9% | SK-MEL-28 melanoma 23.2% | SK-MEL-2 melanoma 35.4% | EKVX NSCLC 23.7% | TK-10 renal 40.6% | A498 renal 58.4% | MOLT-4 leukemia 14.3%
active: SNB-75 CNS 5.46% | SK-MEL-5 melanoma -70.2% | UACC-62 melanoma -11.2% | LOX IMVI melanoma 2.3% | SN12C renal 8.87% | UO-31 renal -25.8% | ACHN renal 3.52% | CAKI-1 renal 3.12% | CCRF-CEM leukemia 8.92%

O=C1CCC(N2C(=O)c3ccc(NS(=O)(=O)c4ccccc4OC(F)(F)F)cc3C2=O)C(=O)N1 (stereo not drawn)
active: HCT-15 colon 7.77% | UO-31 renal 3.53% | MOLT-4 leukemia 2.34%
inactive: HT29 colon 78.4% | SNB-75 CNS 58% | U251 CNS 75.8% | PC-3 prostate 46.4% | SK-MEL-5 melanoma 45.9% | UACC-62 melanoma 93.3% | LOX IMVI melanoma 105% | SK-MEL-28 melanoma 66.8% | SK-MEL-2 melanoma 83.7% | EKVX NSCLC 78.8% | SN12C renal 47.8% | TK-10 renal 63.4% | ACHN renal 87.5% | A498 renal 28.5% | CCRF-CEM leukemia 13.2%

CN(C)CCN(C)c1ccc2ncc(C#Cc3cncc(C(=O)Nc4ccc(CN5CCN(C)CC5)c(C(F)(F)F)c4)c3)n2n1
active: HCT-15 colon -25.2% | HT29 colon -66.1% | LOX IMVI melanoma -89% | CCRF-CEM leukemia 7.73% | MOLT-4 leukemia 3.55%
inactive: SNB-75 CNS 47.9% | PC-3 prostate 65.2% | SK-MEL-5 melanoma 96.4% | UACC-62 melanoma 93% | SK-MEL-28 melanoma 105% | SK-MEL-2 melanoma 84.5% | EKVX NSCLC 86.9% | SN12C renal 36.1% | UO-31 renal 68.7% | TK-10 renal 134% | CAKI-1 renal 58.1% | A498 renal 112%

O=C1/C(=C/C=C/c2ccco2)SC(=S)N1C1CCCCC1
inactive: HCT-15 colon 79.2% | HT29 colon 85.3% | SNB-75 CNS 103% | U251 CNS 84% | PC-3 prostate 92.9% | SK-MEL-5 melanoma 58.4% | UACC-62 melanoma 56.7% | LOX IMVI melanoma 103% | SK-MEL-28 melanoma 72.5% | EKVX NSCLC 93% | SN12C renal 83.4% | UO-31 renal 85.6% | TK-10 renal 106% | ACHN renal 96% | CAKI-1 renal 93.1% | CCRF-CEM leukemia 91.2% | MOLT-4 leukemia 90.5%

CCOC(=O)c1c(Nc2ccccc2)nn2c(-c3ccc(OC)cc3)ccnc12
inactive: HCT-15 colon 48.6% | HT29 colon 74.9% | SNB-75 CNS 82.7% | U251 CNS 89.2% | PC-3 prostate 99.2% | SK-MEL-5 melanoma 71.3% | UACC-62 melanoma 95.1% | LOX IMVI melanoma 80.3% | SK-MEL-28 melanoma 89.9% | EKVX NSCLC 99.6% | SN12C renal 93.5% | UO-31 renal 85.7% | TK-10 renal 100% | ACHN renal 83.8% | CAKI-1 renal 78% | CCRF-CEM leukemia 74.1% | MOLT-4 leukemia 82.5%

CC[C@H](CO)Nc1ccc2ncc(C#Cc3cncc(C(=O)Nc4ccc(CN5CCN(C)CC5)c(C(F)(F)F)c4)c3)n2n1
active: HCT-15 colon -38.1% | HT29 colon -35.6% | SNB-75 CNS -91.3% | U251 CNS -85.3% | PC-3 prostate -31.7% | SK-MEL-5 melanoma -95.4% | UACC-62 melanoma -57.7% | LOX IMVI melanoma -98.8% | SK-MEL-28 melanoma -79.9% | SK-MEL-2 melanoma -97.7% | SN12C renal -65.1% | UO-31 renal -83.3% | TK-10 renal -57% | ACHN renal -98.6% | CAKI-1 renal -79.7% | A498 renal -99.4% | MOLT-4 leukemia -3.11%

O=S(=O)(Nc1cccc2ccccc12)c1ccc(-c2cnc(C3CC3)o2)cc1
active: SK-MEL-5 melanoma 7.66%
inactive: HCT-15 colon 14.3% | HT29 colon 16.8% | SNB-19 CNS 38.8% | U251 CNS 23.8% | PC-3 prostate 16.5% | UACC-62 melanoma 37.2% | SK-MEL-28 melanoma 57.7% | SK-MEL-2 melanoma 72.3% | EKVX NSCLC 43.1% | SN12C renal 34.3% | UO-31 renal 43.5% | TK-10 renal 92.6% | ACHN renal 36.9% | CAKI-1 renal 29.9% | MOLT-4 leukemia 21.8%

CN(C)C(=O)c1cc(-c2ccc3ncnc(NCc4ccccc4)c3c2)cnc1N
inactive: HCT-15 colon 105% | HT29 colon 101% | SNB-75 CNS 33.4% | U251 CNS 99% | PC-3 prostate 85.7% | SK-MEL-5 melanoma 93.9% | UACC-62 melanoma 89.3% | LOX IMVI melanoma 75% | SK-MEL-28 melanoma 91.4% | SK-MEL-2 melanoma 95.2% | EKVX NSCLC 47.9% | SN12C renal 56.7% | UO-31 renal 50.6% | TK-10 renal 21.9% | ACHN renal 69.2% | CAKI-1 renal 27.2% | CCRF-CEM leukemia 88% | MOLT-4 leukemia 96.8%
active: A498 renal -2.78%

COc1ccc(CCN2C(=O)CSC2=S)cc1
inactive: HCT-15 colon 56.9% | HT29 colon 104% | SNB-75 CNS 94.6% | U251 CNS 102% | PC-3 prostate 88.8% | UACC-62 melanoma 94.2% | LOX IMVI melanoma 30.3% | SK-MEL-28 melanoma 93.9% | EKVX NSCLC 96% | SN12C renal 88.8% | UO-31 renal 92% | TK-10 renal 65.1% | ACHN renal 99.1% | CAKI-1 renal 82.1% | CCRF-CEM leukemia 75.3% | MOLT-4 leukemia 94.6%
